Records with an inconclusive call do not appear. Calls of active or inactive are those of the source. Calls follow the shape of the dose curve; as a rule, active = well fitted curve in the direction sought with a large enough effect; inconclusive = small, poorly fitted or top-dose-only effect, or another doubt; inactive = no such curve, though single readings can be large; an effect the other way counts as inactive or inconclusive.

Potency data for 19 molecules are collected here from PubChem BioAssay (NCATS).

Test [1] can be described thus: qHTS of pediatric cancer cell lines to identify multiple opportunities for drug repurposing: Primary screen for TC32 cells (AID 1347089). Also: nearly all actives have a fitted effect of over 60% in size. In short, it runs like this:
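Luminescent CellTiter-Glo read-out of metabolically active TC32 cells after 48 h compound exposure. Primary: MIPE 11-point, 0.78 nM–46 µM; NPC 8-point, 0.59 nM–46 µM. Confirmatory: 11-point dilutions.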
In general terms: Quantitative high-throughput screening tests each substance at several concentrations.

Test [2] is described as follows: qHTS of pediatric cancer cell lines to identify multiple opportunities for drug repurposing: Primary screen for DAOY cells (AID 1347090). Also: nearly all actives have a fitted effect of over 55% in size. In short, it runs like this: (§1)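 Eight- or eleven-point concentration series, 48 h treatment at 37 degrees C in growth media; readout CellTiter-Glo luminescence. Potency and efficacy were taken from the concentration-response curves.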

Test [3] is described as follows: qHTS of pediatric cancer cell lines to identify multiple opportunities for drug repurposing: Primary screen for SJ-GBM2 cells (AID 1347091). In short, it runs like this: as §1
Test [4] can be described thus: qHTS of pediatric cancer cell lines to identify multiple opportunities for drug repurposing: Primary screen for A673 cells (AID 1347092). Also: nearly all actives have a fitted effect of over 45% in size. In short, it runs like this:
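A673 cells (500-1,000 cells/well in growth media) were pre-incubated 5 h at 37 degrees C, then exposed to compounds for 48 h. Viability was read as CellTiter-Glo luminescence; concentration-response curves came directly from the primary screen.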

A short description of test [5]: qHTS of pediatric cancer cell lines to identify multiple opportunities for drug repurposing: Primary screen for BT-37 cells (AID 1347094). In short, it runs like this: (§2)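 Readout: CellTiter-Glo luminescence, 48 h treatment. Controls DMSO (neutral) and bortezomib 2.3 µM final (positive). Potency and efficacy taken from primary-screen concentration-response curves.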

Test [6] is described as follows: qHTS of pediatric cancer cell lines to identify multiple opportunities for drug repurposing: Primary screen for NB-EBc1 cells (AID 1347095). In short, it runs like this:
as §2

A short description of test [7]: qHTS of pediatric cancer cell lines to identify multiple opportunities for drug repurposing: Primary screen for SK-N-MC cells (AID 1347093). In short, it runs like this: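 Metabolically active cells were quantified by ATP-dependent luminescence (CellTiter-Glo, 15 min at room temperature) following 48 h treatment. Cells had been plated at 500-1,000 per well and settled for 5 h beforehand.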

Test [8] is described as follows: qHTS of pediatric cancer cell lines to identify multiple opportunities for drug repurposing: Primary screen for U-2 OS cells (AID 1347096). Also: nearly all actives have a fitted effect of over 50% in size. The procedure, abridged: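 Cells (500-1,000/well) in growth media were settled 5 h at 37 degrees C, then given compounds for 48 h. Viability was read as CellTiter-Glo luminescence. Primary runs used MIPE at 11 points (0.78 nM-46 µM) and NPC at 8 points (0.59 nM-46 µM); follow-ups used 11 points.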
Potency is read from the fitted curve at half-maximal effect.

Take `CC[C@]1(O)C[C@H]2CN(CCC3=c4ccccc4=N[C]3[C@@](C(=O)OC)(c3cc4c(cc3OC)N(C)[C@H]3[C@@](O)(C(N)=O)[C@H](O)[C@]5(CC)C=CCN6CC[C@]43[C@@H]65)C2)C1`: the Potency in test [1] is 0.0587 µM (active); in test [2], 0.469 µM (active); in test [3], 0.001 µM (active); in test [4] it was 0.0148 µM (active); in test [5], 122 nM (active); in test [6], 0.0296 µM (active).

For the molecule `CC(=O)O[C@]1(C(C)=O)CC[C@H]2[C@@H]3C=C(Cl)C4=CC(=O)[C@@H]5C[C@H]5[C@]4(C)[C@@H]3CC[C@@]21C`, the Potency result in test [1] and in test [8] was “inactive” each time. The Potency in test [2] was 18.7 µM (active); in test [3], 9.35 µM (active); in test [7], 7.43 µM (active); in test [6], 16.6 µM (active).

Take `CO[C@H]1O[C@@H]2O[C@@]3(C)CC[C@@H]4[C@@H](C)CC[C@@H]([C@H]1C)[C@@]24OO3`: the Potency entry in test [1], in test [2], in test [3], in test [4] and in test [8] was “inactive” throughout. The Potency in test [7] was 5.26 µM (active).

As for `C[C@@H]1CC=CC=CC=CC=C[C@@H](O[C@@H]2O[C@H](C)[C@@H](O)[C@H](N)[C@H]2O)C[C@@H]2O[C@](O)(C[C@@H](O)C[C@@H]3O[C@@H]3C=CC(=O)O1)C[C@H](O)[C@@H]2C(=O)O`, the Potency result in test [1], in test [3] and in test [8] was “inactive” throughout. The Potency in test [2] is 7.43 µM (active); in test [7] it was 8.33 µM (active).

As to `Cn1c(=O)c(-c2c(Cl)cccc2Cl)cc2cnc(Nc3cccc(C(=O)O)c3)nc21`, the Potency entry in test [1] and in test [5] was “inactive” throughout. The Potency in test [2] was 0.372 µM (active); in test [3] it was 0.526 µM (active); in test [7], 0.0935 µM (active); in test [6] it was 1.32 µM (active).

Turning to `NC(=O)c1ncn([C@@H]2O[C@H](CO)[C@@H](O)[C@@H]2O)n1`, the Potency result in test [1], in test [2], in test [3], in test [4], in test [5] and in test [8] was “inactive” each time.

For the molecule `c1ccc(CNc2nc(N3CCOc4ccccc43)nc3c2CCCC3)cc1`, the Potency entry in test [1], in test [2], in test [4] and in test [8] was “inactive” in each case. In addition, the Potency in test [3] is 23.5 µM (active).

With `N=C1SC(=Cc2ccc(-c3ccc4c(c3)C(=O)NC4=O)o2)C(=O)N1c1ccc(Br)cc1`, the Potency result in test [1], in test [2], in test [4], in test [7] and in test [8] was “inactive” in each case. For the same molecule, the values for the Potency in test [3] and in test [6] were 2.64 µM (active) and 3.72 µM (active), respectively.

Regarding `CNC(=O)c1cc(Oc2ccc(NC(=O)Nc3ccc(Cl)c(C(F)(F)F)c3)c(F)c2)ccn1`, the Potency result in test [1] is “inactive”. For the same molecule, the Potency in test [2] is 5.9 µM (active); in test [3] it was 8.33 µM (active); in test [7], 2.96 µM (active); in test [5], 21700 nM (active); in test [6], 5.26 µM (active); in test [8], 23.5 µM (active).

Turning to `CCC(=O)NCC[C@@H]1CCc2ccc3c(c21)CCO3`, the Potency entry in test [1], in test [2], in test [3], in test [7], in test [5] and in test [6] was “inactive” each time. The Potency result in test [8] is “inactive”.

For `CN(C)CCCNC(=O)c1ccc(-c2cc(O)c3ncccc3c2)cc1`, the Potency entry in test [1], in test [2], in test [3], in test [7] and in test [8] was “inactive” throughout. In addition, the Potency in test [4] was 23.5 µM (active).

As to `FC(F)(F)c1ccc(C=Cc2nc(COc3ccc(CCCCn4ccnn4)cc3)co2)cc1`, the Potency in test [1] was 6.58 µM (active); in test [2], 0.0187 µM (active); in test [3], 0.0037 µM (active); in test [7], 0.0093 µM (active); in test [5], 10.9 nM (active). The Potency result in test [8] is “inactive”.

With `COc1ccnc(CS(=O)c2nc3ccc(OC(F)F)cc3[nH]2)c1OC` (stereo not drawn), the Potency result in test [1], in test [2], in test [3], in test [4], in test [5] and in test [6] was “inactive” each time. Further, the Potency result in test [8] is “inactive”.

In the case of `COc1cc(N2CCN(C)CC2)ccc1Nc1nc(N)c(C(=O)c2c(Cl)cccc2Cl)s1`, the Potency entry in test [1], in test [2], in test [3] and in test [8] was “inactive” each time. The Potency was 18.7 µM (active) in test [4] and 16.6 µM (active) in test [7].

Consider `CC=C1C2C=C(C)CC1(N)c1ccc(=O)[nH]c1C2` (stereo not drawn), for which the Potency entry in test [1], in test [2], in test [3], in test [7], in test [5] and in test [6] was “inactive” throughout. For the same molecule, the Potency result in test [8] is “inactive”.

As for `O=C(O)C1=NC(C(=O)O)CC(C=CN2c3cc(O)c(OC4OC(CO)C(O)C(O)C4O)cc3CC2C(=O)O)=C1` (stereo not drawn), the Potency result in test [1], in test [2], in test [3], in test [4], in test [5] and in test [6] was “inactive” each time. The Potency result in test [8] is “inactive”.

As to `CC(C)(C)c1nc(-c2cccc(NS(=O)(=O)c3c(F)cccc3F)c2F)c(-c2ccnc(N)n2)s1`, the Potency entry in test [1], in test [3], in test [5] and in test [6] was “inactive” in each case. Also, the Potency is 18.7 µM (active) in test [2] and 0.59 µM (active) in test [7].

Take `CN1CC(=O)NC1=NC(=O)Nc1cccc(Cl)c1`: the Potency entry in test [1], in test [2], in test [3], in test [4], in test [5] and in test [8] was “inactive” throughout. In addition, in test [6], the Potency is 20.9 µM (active).

Consider `COC1CCC(C(=O)c2ccc3nc4c(cc3c2)CCCO4)CC1` (stereo not drawn), for which the Potency result in test [1], in test [2] and in test [8] was “inactive” each time. The values for the Potency in test [3] and in test [4] were 18.7 µM (active) and 23.5 µM (active), respectively.
